The source of these data is PubChem BioAssay (NCI).

Molecules are shown by their SMILES. Compounds without any hit were thinned out: in the full panel of roughly 83,000, 20% have a hit.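 The endpoint reported here, percent growth, reads 100 for growth as untreated, 0 for no net growth and -100 for all cells dead.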 A number with no mark means an inactive call. The source made the active and inactive calls. Rule for the calls: active = growth percent below 10; inactive = the rest.

Among the test systems are SK-MEL-2 melanoma; EKVX NSCLC; SN12C renal; UO-31 renal; TK-10 renal; ACHN renal; CAKI-1 renal; A498 renal; CCRF-CEM leukemia; MOLT-4 leukemia; SR leukemia; RPMI-8226 leukemia; OVCAR-8 ovarian; OVCAR-5 ovarian; OVCAR-4 ovarian; SK-OV-3 ovarian; IGROV1 ovarian; OVCAR-3 ovarian; NCI/ADR-RES ovarian; HS 578T breast.
Common to all, as to assay: NCI-60 one-dose screen, 48 h (100 = growth as untreated, 0 = no growth, -100 = all killed)
What all share (details): 10 µM unless noted

In the case of `COC(=O)[C@@H](Cc1c[nH]c2ccccc12)NC(=O)[C@H](Cc1ccccc1)NCc1ccncc1`, the growth with SK-MEL-2 melanoma is 77.7%; in the assay with EKVX NSCLC, 103%; in the assay with SN12C renal, 100%; in the assay on UO-31 renal, 71.9%; in the assay on TK-10 renal it was 98.1%; with ACHN renal, 109%. Further, the growth was 91.9% with CAKI-1 renal; 100% in the assay on A498 renal; 90.3% with CCRF-CEM leukemia; 92.5% in the assay with MOLT-4 leukemia; 99.2% in the assay with SR leukemia; 84.6% with RPMI-8226 leukemia. The growth in the assay with OVCAR-8 ovarian is 89.1%; in the assay on OVCAR-5 ovarian, 101%; in the assay on OVCAR-4 ovarian, 98.7%; in the assay on SK-OV-3 ovarian, 94%; with IGROV1 ovarian, 101%; in the assay with OVCAR-3 ovarian, 101%. The growth in the assay with NCI/ADR-RES ovarian was 99.9%.

`CCCNNC(=O)c1ccc(CNC(=O)/C=C/c2ccccc2)cc1`: the growth in the assay with SK-MEL-2 melanoma is 45% [2.5 µM]; in the assay with EKVX NSCLC, 55.2% [2.5 µM]; in the assay with SN12C renal it was 52.8% [2.5 µM]; with UO-31 renal, 22.4% [2.5 µM]; with TK-10 renal, -0.401% [2.5 µM] (active); with ACHN renal, 10.1% [2.5 µM]. In addition, the growth in the assay on CAKI-1 renal was 23.1% [2.5 µM]; with A498 renal, -18.4% [2.5 µM] (active); in the assay on CCRF-CEM leukemia, 27.3% [2.5 µM]; in the assay on MOLT-4 leukemia it was 15.3% [2.5 µM]; with SR leukemia it was 30.8% [2.5 µM]; in the assay on RPMI-8226 leukemia, 18.9% [2.5 µM]. Besides, the growth with OVCAR-8 ovarian is 20.7% [2.5 µM]; with OVCAR-5 ovarian it was 18.1% [2.5 µM]; in the assay on OVCAR-4 ovarian, 63.2% [2.5 µM]; with SK-OV-3 ovarian it was 8.72% [2.5 µM] (active); in the assay with OVCAR-3 ovarian it was 47.6% [2.5 µM]; with HS 578T breast, 47.3% [2.5 µM]. Further, the growth in the assay on NCI/ADR-RES ovarian is 21% [2.5 µM].

Consider `Cc1c(CC(=O)Nc2ccccc2)nnn1-c1ccccc1`, for which the growth with SK-MEL-2 melanoma was 107%; in the assay on EKVX NSCLC it was 104%; in the assay on SN12C renal, 108%; in the assay with UO-31 renal, 88.2%; in the assay on TK-10 renal, 101%; in the assay with ACHN renal, 109%. Besides, the growth was 97.5% with CAKI-1 renal; 108% in the assay with A498 renal; 105% in the assay on CCRF-CEM leukemia; 99.7% in the assay with MOLT-4 leukemia; 103% in the assay on SR leukemia; 103% with RPMI-8226 leukemia. Moreover, the growth in the assay with OVCAR-8 ovarian was 105%; in the assay with OVCAR-5 ovarian, 108%; with OVCAR-4 ovarian it was 115%; with SK-OV-3 ovarian, 110%; with IGROV1 ovarian it was 106%; in the assay on OVCAR-3 ovarian, 115%. For the same compound, the growth with NCI/ADR-RES ovarian was 99.5%.

As for `O=C(Nc1ccccc1CNc1nc(Nc2ccc(OCCN3CCCC3)cc2)ncc1Cl)NC1CCCCC1`, the growth in the assay with SK-MEL-2 melanoma is 115%; in the assay on EKVX NSCLC, 95%; in the assay on SN12C renal, 88.1%; in the assay with UO-31 renal it was 56.3%; in the assay on TK-10 renal, 116%; in the assay with ACHN renal, 78.2%. For the same compound, the growth was 94.3% with CAKI-1 renal; 75.3% in the assay with A498 renal; 12% in the assay on CCRF-CEM leukemia; 72.3% with MOLT-4 leukemia; 5.48% (active) in the assay on SR leukemia; 60.8% in the assay on RPMI-8226 leukemia. Moreover, the growth in the assay on OVCAR-8 ovarian is 57.5%; in the assay on OVCAR-5 ovarian it was 114%; in the assay on OVCAR-4 ovarian, 46.6%; in the assay with SK-OV-3 ovarian, 104%; in the assay on OVCAR-3 ovarian, 99.5%; with HS 578T breast, 85.2%. Further, the growth in the assay with NCI/ADR-RES ovarian is 74%.

Regarding `COc1ccc(/C=N\NC(=O)c2ccc3nc(-c4ccc(Cl)cc4)[nH]c3c2)cc1`, the growth with SK-MEL-2 melanoma was 64.1%; in the assay with EKVX NSCLC, 29.4%; in the assay with SN12C renal, 6.24% (active); in the assay with UO-31 renal it was 81.9%; in the assay on TK-10 renal, 39.1%; with ACHN renal, 21.9%. For the same compound, the growth is 60.5% with CAKI-1 renal; 66.6% in the assay on A498 renal; 65.3% in the assay on CCRF-CEM leukemia; 68.2% with MOLT-4 leukemia; 0.647% (active) in the assay on SR leukemia; 59.2% in the assay with RPMI-8226 leukemia. Moreover, the growth was 31.3% in the assay with OVCAR-8 ovarian; 77.3% in the assay with OVCAR-5 ovarian; -30.6% (active) in the assay on OVCAR-4 ovarian; 72.3% in the assay with SK-OV-3 ovarian; 14.6% with IGROV1 ovarian; 20.1% in the assay with OVCAR-3 ovarian. The growth in the assay with NCI/ADR-RES ovarian is 73.6%.

As to `Clc1nc(N2CCC[N+]3(CC2)CC[N+]2(CCCNCC2)CC3)nc(N2CCC[N+]3(CC2)CC[N+]2(CCCNCC2)CC3)n1` (stereo not drawn), the growth is 106% in the assay on SK-MEL-2 melanoma; 108% with EKVX NSCLC; 93.7% in the assay on SN12C renal; 97.9% with UO-31 renal; 133% with TK-10 renal; 115% in the assay on ACHN renal. Also, the growth in the assay with CAKI-1 renal was 65.1%; in the assay on A498 renal, 114%; in the assay on CCRF-CEM leukemia it was 96.7%; in the assay with MOLT-4 leukemia, 92.3%; with SR leukemia it was 90.4%; in the assay with RPMI-8226 leukemia, 99.8%. Moreover, the growth in the assay on OVCAR-8 ovarian was 86%; with OVCAR-5 ovarian, 113%; in the assay with OVCAR-4 ovarian it was 98.4%; with SK-OV-3 ovarian it was 76.2%; in the assay on IGROV1 ovarian, 97.3%; with OVCAR-3 ovarian, 92.2%. In the assay with NCI/ADR-RES ovarian, the growth was 92.6%.

Regarding `COc1c(O[C@@H]2OC(CO)[C@H](O)[C@H](O)C2O)cc2oc3cc(O)c(CC=C(C)C)c(O)c3c(=O)c2c1CC=C(C)C` (stereo partly drawn), the growth with SK-MEL-2 melanoma is 97.3%; in the assay with EKVX NSCLC, 93.5%; in the assay with SN12C renal it was 84.4%; with UO-31 renal it was 90.8%; in the assay on TK-10 renal, 110%; in the assay with ACHN renal, 96.5%. Also, the growth with CAKI-1 renal was 103%; in the assay on A498 renal it was 83.8%; with CCRF-CEM leukemia, 92.9%; with MOLT-4 leukemia it was 62.2%; in the assay on SR leukemia, 102%; with RPMI-8226 leukemia, 96.4%. Also, the growth in the assay on OVCAR-8 ovarian is 87.3%; in the assay with OVCAR-5 ovarian it was 108%; in the assay on OVCAR-4 ovarian, 115%; in the assay on SK-OV-3 ovarian, 97.7%; in the assay with IGROV1 ovarian, 91%; in the assay on OVCAR-3 ovarian, 99.7%. Also, in the assay with NCI/ADR-RES ovarian, the growth was 101%.
